The values below come from PubChem BioAssay AID449762 (Southern Research Specialized Biocontainment Screening …, 2010).

“And” between values parts separate entries of the source, which are not always exact repeats. Identical values can stand only once. Among all 330,000 compounds or so, about 1,900 (0.58%) were called active. Another 4% or so got no clear call; they are omitted. Rule as the data show it: inconclusive = inhibition above about 70% without an active follow-up result; inactive = below that. A selection follows. Measured potencies and affinities stand elsewhere.

Usually inhibition stands for the change of the read-out against control, counted positive when it falls.

The assay is described as follows: M. tuberculosis growth inhibition, HTS (AID 449762).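 Also: bacterial growth assessed after seven days of incubation.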 The conditions noted are these: M. tuberculosis H37Rv growth inhibition, 7H9 media; at 25 µM; stronger effect = higher value.
As to `Cc1ccc(N2Cc3ccccc3C2=N)cc1[N+](=O)[O-]`, the inhibition is 2.11% (inactive).

For the compound `COc1cc(NS(=O)(=O)c2ccc(OC)c(C)c2C)c(OC)cc1Cl`, the inhibition was -6.31% (inactive).

As to `Cc1cccc(NC(=O)CSc2cccc3cccnc23)c1`, the inhibition is -1.29% (inactive).

As to `O=C(CSc1cccc2cccnc12)Nc1cccc(S(=O)(=O)N2CCOCC2)c1`, the inhibition is -4.53% (inactive).

As to `COc1ccc(NC(=O)CN(C)C(=O)c2cc(C)on2)cc1`, the inhibition was 2.44% (inactive).

Turning to `O=C(OCC(=O)c1ccc[nH]1)C1=COCCO1`, the inhibition is 18.8% (inactive).

`O=C(CCC(=O)c1cccs1)OCC(=O)c1ccccc1`: the inhibition is 2.32% (inactive).

As to `O=C(CC(Nc1ccccc1Cl)C(=O)OCC(=O)c1cccs1)c1ccccc1` (configuration not stated), the inhibition was 2.88% (inactive).

With `Cc1c(Cl)cccc1NC(CC(=O)c1ccccc1)C(=O)OCC(=O)c1cccs1` (configuration not stated), the inhibition was -5.49% (inactive).

Turning to `Cc1cc(C(=O)CSc2n[nH]c(N)n2)c(C)n1-c1cccc(F)c1`, the inhibition is -3.82% (inactive).

On to `COC(=O)c1ccc(-n2c(C)cc(C(=O)COC(=O)C3=COCCO3)c2C)cc1`, for which the inhibition was 48.5% (inactive).

In the case of `O=C(OCC(=O)c1cccs1)c1ccccc1`, the inhibition was -1.72% (inactive).

Consider `O=C(COC(=O)c1cccs1)c1ccc2c(c1)OCCO2`, for which the inhibition is -22.5% (inactive).

For `COCCCn1c(SCC(=O)N2CCOCC2)nc2cc(Cl)ccc2c1=O`, the inhibition is -3.72% (inactive).

`CCOC(=O)CNC(=S)N(Cc1ccccc1)Cc1cccs1`: the inhibition is 2.83% (inactive).

`O=C(CN(Cc1ccccc1Cl)C(=O)c1csnn1)NCCc1ccccc1`: the inhibition was 4.65% (inactive).

On to `Cc1occc1C(=O)Nc1ccccc1C#N`, for which the inhibition is -1.21% (inactive).

Turning to `CC(C)CCOC(=O)C1[C@H]2C(=O)N(Cc3cccs3)C[C@]23C=C[C@H]1O3` (some centres not stated), the inhibition was 0.09% (inactive).

Take `O=[N+]([O-])c1ccccc1-n1cnc2ccccc21`: the inhibition is 8.38% (inactive).

On to `O=c1c2ccccc2ncn1-c1ccc([N+](=O)[O-])cc1[N+](=O)[O-]`, for which the inhibition was 4.34% (inactive).

Consider `COc1cc(C(=O)OCC(=O)NCc2ccccc2)cc(NC(=O)c2ccco2)c1OC`, for which the inhibition was 6.91% (inactive).

Take `C1=C(c2ccccc2)CCN(c2ncnc3nc[nH]c23)C1`: the inhibition is 1.26% (inactive).

For the compound `COc1ccccc1-n1c(N)c(C(N)=O)sc1=S`, the inhibition was -2.51% (inactive).

For the compound `CC(=O)c1ccc(OC(=O)CCc2nc3ccccc3s2)cc1`, the inhibition was -3.41% (inactive).

As for `COC(=O)N1CCN(c2ccc(Cl)c(Cl)c2)CC1`, the inhibition was -0.8% (inactive).

Regarding `CCOC(=O)N1CCN(c2ccc(Cl)c(Cl)c2)CC1`, the inhibition was -2.84% (inactive).

In the case of `N#CCCn1cc(C(=O)Nc2ccc(C(=O)O)cc2)c(-c2cc3ccccc3o2)n1`, the inhibition is -8.4% (inactive).

Turning to `CC(C)n1cnc2c(Nc3cccc(Cl)c3)nc(NCCCO)nc21`, the inhibition is 27% (inactive).

Regarding `CC(C)C[C@H](CO)Nc1nc(Nc2cccc(Cl)c2)c2ncn(C(C)C)c2n1`, the inhibition was 62.4% (inactive).

In the case of `CC(C)(C)n1nnnc1CN1CCSCC1`, the inhibition is 1.25% (inactive).

`COC(=O)c1cc(NC2c3ncccc3C(=O)N2Cc2ccccc2)cc(C(=O)OC)c1` (configuration not stated): the inhibition is 2.2% (inactive).

Consider `CCOC(=O)c1nnn(-c2nonc2-c2ccccc2)c1C`, for which the inhibition was 7.53% (inactive).

With `Cc1c(C(=O)O)sc2nc3n(c(=O)c12)CCC(C)CC3` (configuration not stated), the inhibition was -4.08% (inactive).

Consider `CCOC(=O)c1sc2nc3n(c(=O)c2c1C)CCC3`, for which the inhibition is -4.9% (inactive).

As to `COc1ccc(-c2cc(NCCc3ccncc3)n3ncnc3n2)cc1`, the inhibition is -2.4% (inactive).

Take `COc1ccc(-c2cc(NCc3ccccn3)n3ncnc3n2)cc1`: the inhibition is 65.8% (inactive).

For the compound `COc1ccc(NC(=O)Cn2c(=O)n(-c3ccc(OC)cc3OC)c(=O)c3c(C)c(C)sc32)cc1`, the inhibition was -0.67% (inactive).

Turning to `CC(C)N(CC(N)=O)c1ccc(S(=O)(=O)N2CCCC2)cn1`, the inhibition is -5.77% (inactive).

For `NC(=O)C1CCN(C(=O)COc2ccc3ccc(=O)oc3c2)CC1`, the inhibition is -9.39% (inactive).

As to `CCOC(=O)C1=C(C)Nc2nc(SC)nn2C1c1ccc(C(=O)OC)cc1` (configuration not stated), the inhibition was -5.54% (inactive).

In the case of `CCOC(=O)C1=C(C)Nc2nc(SCC)nn2C1c1ccc(OC)cc1` (configuration not stated), the inhibition is 5.22% (inactive).

For `O=C(NCc1ccccc1)c1nccnc1CO`, the inhibition was 0.4% (inactive).

As to `CN(C)S(=O)(=O)c1ccc(C(=O)NCc2nnc(SCC(=O)c3ccccc3)o2)cc1`, the inhibition was -10.3% (inactive).

For the compound `COc1cc(O)c(C(CCN2CCCC(C)C2)c2cc(OC)c(OC)c(OC)c2)c(OC)c1` (configuration not stated), the inhibition was -1.23% (inactive).

Take `Cc1ccc(-c2nc3ccccc3s2)cc1NC(=O)c1cc(-n2cnnc2)ccc1Cl`: the inhibition is 3.06% (inactive).

With `O=C(Nc1ccc(-c2nc3ccccc3s2)cc1)c1cc(-n2cnnc2)ccc1Cl`, the inhibition is -1.18% (inactive).

For `Cc1cc(C)c(NC(=O)Cn2ncc3ccccc32)c(C)c1`, the inhibition was -0.59% (inactive).

With `COC(=O)c1ccc(OC(=O)c2cccs2)cc1`, the inhibition was 19.3% (inactive).

For the compound `Cc1ccc(N2C(=O)C3CCCN3C2=S)c(C)c1` (configuration not stated), the inhibition is 5.68% (inactive).

In the case of `NS(=O)(=O)c1ccc(S(=O)(=O)c2ccccc2)nc1`, the inhibition is 1.3% (inactive).

Turning to `Nc1ncc([N+](=O)[O-])cc1S(=O)(=O)c1ccccc1`, the inhibition is 2.55% (inactive).

On to `C#CCNC(=O)C1=C[C@@H](C)C[C@@H](OCc2ccc(CO)cc2)O1`, for which the inhibition is 2.19% (inactive).

On to `COc1ccc(-c2cc(-n3c(C(F)(F)F)nc4ccccc43)n(CCC#N)n2)cc1`, for which the inhibition was 5.23% (inactive).

As to `COc1ccc(-c2cc3nc(-c4ccccc4)cc(N4CCC(O)CC4)n3n2)cc1`, the inhibition is 8.92% (inactive).

For `Cc1ccc(S(=O)(=O)Nc2c(C)n(C)n(-c3ccccc3)c2=O)cc1C(=O)NCc1ccccc1`, the inhibition is -5.64% (inactive).

With `COc1ccc(N=NC2=C(O)CC(C)(C)CC2=O)cc1`, the inhibition was -3.64% (inactive).

For `Cc1nc2ccc(N=NC3=C(O)CC(C)(C)CC3=O)cc2s1`, the inhibition is 1.45% (inactive).

Regarding `COc1ccc(CCN2CC(O)=C(c3nc(C)cs3)C2=N)cc1OC`, the inhibition was 7.01% (inactive).

`COc1cccc(OCc2cc(C(=O)NCCN3CCCCC3CO)no2)c1` (configuration not stated): the inhibition is -19.8% (inactive).

As for `Cc1ccc(NNc2c(C)nc3ccccc3nc2=O)cc1`, the inhibition was 42.5% (inactive).

With `Cc1ccc2nc(-c3ccccc3)c(-c3ccccc3)nc2c1`, the inhibition was 2.44% (inactive).

Consider `O=C(Nc1ccc(S(=O)(=O)Nc2ncccn2)cc1)c1ccco1`, for which the inhibition was -1.81% (inactive).

Consider `COc1ccc(/C=C2\SC(=O)N(CCNC(=O)Cn3[nH]c(=O)c4ccccc4c3=O)C2=O)cc1`, for which the inhibition is 1.03% (inactive).

Consider `COc1ccc(C2SCC(=O)N2c2ccc(C)cc2)cc1` (configuration not stated), for which the inhibition was -1.14% (inactive).

Take `COc1ccc(O)c(C2=Nc3ccccc3N=C(c3cccs3)C2)c1`: the inhibition was -0.29% (inactive).

For the compound `O=C(O)C1CC(c2ccccc2)=Nc2ccccc2S1` (configuration not stated), the inhibition was 13.4% (inactive).

For the compound `COc1ccc(C2CC(c3cccs3)=NN2S(C)(=O)=O)cc1` (configuration not stated), the inhibition was -0.06% (inactive).

Turning to `CCC(=O)N1N=C(c2ccccc2)CC1c1ccc([N+](=O)[O-])cc1` (configuration not stated), the inhibition is 2.69% (inactive).

Take `O=C(Nc1ccccc1)N1CCC(O)(c2cccc(C(F)(F)F)c2)CC1`: the inhibition is 1.21% (inactive).

Regarding `CCN(CC)CCCN=C1N[C@@H](c2cccc(F)c2)C(C(=O)OC)=C(C)N1Cc1ccccc1`, the inhibition is -0.31% (inactive).

`CC(C)C(NC(=O)OCc1ccccc1)C(=O)OCC(=O)NCc1ccco1` (configuration not stated): the inhibition was 8.7% (inactive).

For the compound `Cc1ccc(C(=O)NNC(=O)c2cccc(C)c2)cc1`, the inhibition was -4.89% (inactive).

In the case of `CCOc1ccc(S(=O)(=O)Nc2ncn[nH]2)cc1`, the inhibition was 1.15% (inactive).

As to `CCOC(=O)c1c(C)n(C)c2ccc(OC(=O)c3ccc([N+](=O)[O-])cc3)cc12`, the inhibition was 25.7% (inactive).

`COc1ccc2c(c1)c(C(C)=O)c(C)n2C`: the inhibition was 4.3% (inactive).

Regarding `CC12CCC(=O)N1C(C(=O)N1CCN(c3ccc(C(F)(F)F)cc3[N+](=O)[O-])CC1)CS2` (configuration not stated), the inhibition was 4.09% (inactive).

As to `CC1(c2nnc(-c3ccccc3)o2)CC(c2ccncc2)=NO1` (configuration not stated), the inhibition is 10.1% (inactive).

Consider `CC1(c2nnc(-c3ccccc3)o2)CC(c2ccccc2)=NO1` (configuration not stated), for which the inhibition was 4.65% (inactive).

Take `Cc1nc(C)c(-c2csc(Nc3ccccn3)n2)s1`: the inhibition was 5.67% (inactive).

As for `O=S(=O)(c1cccc2cccnc12)N1CCN(c2ccccn2)CC1`, the inhibition is -2.85% (inactive).

With `COc1ccc(S(=O)(=O)N2CCN(CC(=O)Nc3ccccc3OC)CC2)cc1`, the inhibition was 5.95% (inactive).

Turning to `FC(F)Oc1ccc(NC(=S)Nn2cnnc2)cc1`, the inhibition was -3% (inactive).

With `COc1ccc(CNC(=O)C[C@H]2C(=O)N(c3ccccc3)C[C@@H]2Cc2ccccc2)cc1`, the inhibition is 0.74% (inactive).

On to `CC1Cc2ccccc2N1C(=O)CSc1nc2ccccc2n1CC(=O)N1CCOCC1` (configuration not stated), for which the inhibition was 7.22% (inactive).

In the case of `C=CCNC(=O)c1onc(CSc2ccc(OC)cc2)c1C(=O)O`, the inhibition was 4.85% (inactive).

On to `C=CCNC(=O)c1onc(CSc2ccc(Cl)cc2)c1C(=O)NCC=C`, for which the inhibition is 27.7% (inactive).

Consider `CCN(CC)S(=O)(=O)c1ccc(N2CCCC2)c(NC(=O)C2=COCCO2)c1`, for which the inhibition is -7.17% (inactive).

On to `Cn1c(CSCc2ccc(F)cc2)n[nH]c1=S`, for which the inhibition is -6.48% (inactive).

`COC(=O)CCN1CCC(c2cc(-c3cccc(C(F)(F)F)c3)n[nH]2)CC1`: the inhibition was 5.38% (inactive).

In the case of `FC(F)(F)c1cccc(-c2cc(C3CCNCC3)[nH]n2)c1`, the inhibition was 6.36% (inactive).

As to `O=C(CC1C(=O)NCCN1Cc1ccc(F)cc1)NCCCn1cccn1` (configuration not stated), the inhibition is -1% (inactive).

For the compound `O=S(=O)(NCCc1cn2ccccc2n1)c1ccc2c(c1)OCCO2`, the inhibition is -2.59% (inactive).

`Cc1c(C(=O)NCc2ccc(S(N)(=O)=O)cc2)oc2ccc(Cl)cc12`: the inhibition was -4.55% (inactive).

Regarding `COc1cc2nc(N3CCN(C(=O)c4ccco4)CC3)nc(N)c2cc1OC`, the inhibition is -7.62% (inactive) and 1.49% (inactive).

For the compound `COc1cc2nc(Nc3ccc(F)cc3)nc(N)c2cc1OC`, the inhibition was 23.2% (inactive).

For `COc1cc2nc(N3CCNCC3)nc(N)c2cc1OC`, the inhibition is -16.4% (inactive).

As for `COc1cc2nc(Nc3cccc(F)c3)nc(N)c2cc1OC`, the inhibition was 34.9% (inactive).
